Screens as filed in PubChem BioAssay.
This is a sample that favours compounds with a hit; in the whole collection about 9.3% have one here.
FLuc modulator – qHTS profiling assay for firefly luciferase inhibitor/activator using purifed enzyme and Km concentrations of substrates (counterscreen for miR-21 project). Luciferin 4-monooxygenase (Photinus pyralis), P08659. purified FLuc, Km substrates, luminescence inhibition. Potency, µM (titrated, usually from 57.5 µM), inactives show top-dose activity change, negative = inhibition, usual class: inhibitors. 360,000 compounds, 6.9% hits;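 also: plate controls were vehicle for no effect and reference inhibitor for full effect; nearly all actives have a fitted effect of over 55% in size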
Target sequence (P08659 whole entry, looked up): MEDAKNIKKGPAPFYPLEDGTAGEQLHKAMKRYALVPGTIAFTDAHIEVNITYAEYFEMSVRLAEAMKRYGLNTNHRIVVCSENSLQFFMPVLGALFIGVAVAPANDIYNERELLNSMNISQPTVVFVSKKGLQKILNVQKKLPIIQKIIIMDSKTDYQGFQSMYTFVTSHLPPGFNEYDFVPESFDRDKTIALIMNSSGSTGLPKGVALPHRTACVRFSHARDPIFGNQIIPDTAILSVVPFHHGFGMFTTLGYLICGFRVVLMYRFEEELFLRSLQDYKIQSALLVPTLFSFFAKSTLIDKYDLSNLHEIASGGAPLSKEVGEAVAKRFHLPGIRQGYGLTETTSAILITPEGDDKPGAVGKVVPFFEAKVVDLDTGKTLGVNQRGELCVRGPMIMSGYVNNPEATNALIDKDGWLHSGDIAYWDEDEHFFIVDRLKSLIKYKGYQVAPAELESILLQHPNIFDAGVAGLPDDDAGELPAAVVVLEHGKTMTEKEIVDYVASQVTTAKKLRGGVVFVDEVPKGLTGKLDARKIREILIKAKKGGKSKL
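Purified P. pyralis luciferase, 10 nM final, with Km-level 10 uM D-luciferin and 10 uM ATP in 50 mM Tris acetate pH 7.5, 10 mM Mg acetate, 0.01% Tween-20, 0.05% BSA; 6-point qHTS titration about 60 µM downward; luminescence read.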
ELG1 genotox – qHTS screen for small molecules that induce genotoxicity in human embryonic kidney (HEK293T) cells expressing luciferase-tagged ELG1 | HEK293T ELG1-luciferase reporter, luminescence, 16 h | Potency, µM (top dose mostly 46 µM), for the others: top-dose activity change, positive = activation, usual class: activators | 330,000 compounds, 1.3% hits; also: % of control where 0% means no effect; nearly all actives have a fitted effect of over 60% in size
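Luminescence read-out: rising ELG1-luciferase signal, reflecting elevated ELG1 protein under genetic stress, flags genotoxic compounds. Cells were treated for 16 hr at 37 °C before ONE-Glo detection.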
Rab9 prom act – qHTS Assay for Rab9 Promoter Activators; Huh7 Rab9 promoter-luciferase reporter, luminescence, 24 h; Potency, µM (top dose mostly 9.22 µM), without a hit: at the top dose activation, negative = inhibition, actives largely listed as activators; 320,000 compounds, 2.8% hits; AID 485297, 2010; also: % of control where 0% means no effect; nearly all actives have a fitted effect of over 60% in size
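Stable Rab9-luc Huh7, 1500 cells/well, 2 h settle; cmpd in DMSO, 24 h, 37 °C/5% CO2; luciferase reagent 10 min RT; luminescence.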
NPC1 promoter act – qHTS Assay for NPC1 Promoter Activators | Huh7 NPC1 promoter luciferase reporter, 24 h | Potency, µM (highest dose often 9.22 µM), inactives show at the highest dose activation, usual class: activators | 320,000 compounds, 2.4% hits | AID 485313, 2010; also: % of control where 0% means no effect; nearly all actives have a fitted effect of over 60% in size
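Stably transfected Huh7 (NPC1 promoter→luciferase), 1500 cells/well in Opti-MEM + 10% FBS, 2 h settle, then compound 24 h at 37 °C. Luminescence after 10 min with Amplite reagent.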
ELG1 repair inh – qHTS screen for small molecules that inhibit ELG1-dependent DNA repair in human embryonic kidney (HEK293T) cells expressing luciferase-tagged ELG1 | HEK293T ELG1-luciferase reporter, luminescence, 16 h; DNA damage induced by 5-fluorouridine | Potency, µM (highest dose often 46.1 µM), for the others: at the top dose activity change, negative = inhibition, actives largely listed as inhibitors | 330,000 compounds, 2.3% hits; also: % is scaled to controls: 0 for no effect and ±100 for the full control effect; nearly all actives have a fitted effect of over 55% in size
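Step one: seed 2,000 cells per well. Step two: pin-transfer compound or DMSO alongside 5-fluorouridine. Step three: incubate 16 hr, 37 °C, 5% CO2. Step four: add ONE-Glo, wait 30 min, read luminescence.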
SMN2 splice enh – qHTS Assay for Enhancers of SMN2 Splice Variant Expression; HEK293 SMN2-luciferase splicing reporter, luminescence, 30-36 h; AID 1458, 2008; 210,000 compounds, 2.8% hits; Potency, µM (series often up to 46.1 µM), inactives show top-dose activity change, positive = activation, hits mostly activators; also: % of control where 0% means no effect; nearly all actives have a fitted effect of over 55% in size
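HEK293 cells carry an SMN2 […]–luciferase reporter in which exon 7 inclusion puts luciferase in frame. Cells were plated 10-12 h before compound addition, then incubated 30-36 h at 37C. ONE-Glo luminescence was read; sodium butyrate at 4.5 mM final served as control.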
Starred values were filed as active, the others as inactive; ? = inconclusive; . = not tested or not shown; ! = a repeat was not active; [ ] = dose if it differs, or a comment. Calls follow the shape of the dose curve; as a rule, active = well fitted curve in the direction sought with a large enough effect; inconclusive = small, poorly fitted or top-dose-only effect, or another doubt; inactive = no such curve, though single readings can be large; an effect the other way counts as inactive or inconclusive. Potency is read from the fitted curve at half-maximal effect.

SMILES	FLuc modulator	ELG1 genotox	Rab9 prom act	NPC1 promoter act	ELG1 repair inh	SMN2 splice enh
COc1ccc2c(c1)Cc1sc(NC(=O)c3cccnc3)nc1-2	?	-4.8%	15.5%	-0.1%	-6.3%	-28.7%
COC(=O)c1csc(S(=O)(=O)N2CCCCC2)c1OC	-2.1%	1.1%	-0.2%	-1.5%	4.1%	.
Cc1cc(C(=O)N/N=C/c2cccc([N+](=O)[O-])c2)c2ccccc2n1	2.0%	0.2%	-15.8%	0.9%	-9.9%	2.4%
COc1ccc(NCc2cc3cc4c(cc3n(CC(=O)Nc3ccc(C)c(C)c3)c2=O)OCO4)cc1	-0.7%	.	.	.	.	.
Cc1ccc(-n2nc(CO)c(C(=O)NCCCc3ccccc3)n2)cc1C	5.36µM*	.	.	.	.	16.4%
CCOC(=O)C1=C(COC(=O)c2cc(OC)c(OC)c(OC)c2)NC(=O)NC1C (configuration not stated)	3.5%	0.5%	-7.1%	0.6%	-18.0%	.
c1cc(-c2noc(CC3CCCCC3)n2)ccn1	?	?	2.2%	10.7%	?	.
C#CCn1cc(C=C2C(=O)c3ccccc3C2=O)c2ccccc21	2.39µM*	17.4%	2.7%	17.7%	?	21.6%
COc1ccc(NC(=O)c2c3c(nc4ccccc24)CCC3)cc1S(=O)(=O)N1CCOCC1	2.3%	0.7%	-4.9%	0.4%	-18.4%	-3.1%
O=C(Cc1cccs1)Nc1ccccc1C(=O)O	15.1µM*	?	?	20.3%	?	10µM*
CC(=O)n1cc(/C=N/NC(N)=S)c2ccccc21	-0.4%	18.1%	-0.9%	-0.3%	19.3%	?
CCOC(=O)CSc1nc2cc(OCC)ccc2cc1C#N	4.26µM*	8.2µM*	2.82µM*	?	?	22.4µM*
CCOc1ccc(NS(=O)(=O)c2ccc3[nH]cc(C(=O)NCC4CCCO4)c(=O)c3c2)cc1 (configuration not stated)	26.9µM*!	2.7%	-2.7%	?	-4.6%	1.1%
O=C(Nc1nnc(-c2cc(Cl)ccc2Cl)o1)C1=COCCO1	-29.7%	3.2%	-1.9%	10.7%	25.4%	.
COc1ccc(CN(C)C(=O)C(Cc2ccccc2)NC(=O)c2ccccc2)cc1F (configuration not stated)	2.1%	-13.3%	-3.6%	-2.4%	14.6µM*	.
CC1=CC(=O)O[C@@H]1[C@@]1(C)C[C@H]2OC(=O)C[C@H]3[C@@H](C)C(=O)C(O)=C1[C@@]23CO	-6.1%	-47.6%	-12.7%	-17.6%	18.3µM*	.
CCc1ccc(N(CC(=O)Nc2ccc(OC)cc2OC)S(C)(=O)=O)cc1	-12.2%	7.0%	8.0%	0.5%	6.5%	13.0%
O=C(c1cc(=O)[nH]c2ccccc12)N1CCN(S(=O)(=O)c2ccc(Cl)cc2)CC1	1.6%	-5.3%	-2.0%	-3.1%	23.1µM*	.
CCn1c(SCC(=O)Nc2cc3oc4ccccc4c3cc2OC)nnc1-c1cccs1	-10.6%	3.3%	1.0%	1.8%	18.4µM*	-0.3%
CCc1ccc(NS(=O)(=O)c2c(C)noc2C)cc1	1.5%	1.3%	0.9%	1.8%	19.6%	.
O=c1oc2ccccc2n1CCCOc1ccccc1Cl	12µM*	.	.	.	.	20µM*
COC(=O)N/N=C\c1ccccc1OC/C=C/c1ccccc1	16.9µM*	?	28.9%	?	?	.
Fc1ccccc1-c1nc(NCc2ccco2)c2ccccc2n1	-1.5%	-8.7%	-0.8%	-1.0%	?	-5.7%
Cc1nn(-c2ccccc2)c(C)c1/C=N/n1c(-c2ccc(Cl)cc2)n[nH]c1=S	3.7%	10.1%	-1.7%	-0.4%	-9.8%	-9.3%
CNc1ncc(C(=O)c2ccc(Br)cc2)s1	12µM*	?	2µM*	2.82µM*	?	15.8µM*
SMILES	FLuc modulator	ELG1 genotox	Rab9 prom act	NPC1 promoter act	ELG1 repair inh	SMN2 splice enh
Oc1c(Br)cc(C=Nc2ccc3nc(-c4ccccc4)[nH]c3c2)c(O)c1Br	10.7µM*	1.3%	2.82µM*	?	?	.
COc1ccc2c(c1)CCc1sc(NC(=O)c3ccco3)nc1-2	21.3µM*	?	?	25.2%	?	9.8%
Cc1cc(C)cc(NC(=O)N2CCN(c3cc(-c4noc(C)n4)ccc3C)CC2)c1	-6.9%	.	.	.	.	.
Cc1cc(OCC(=O)Nc2cccc(S(=O)(=O)N3CCCC3)c2)ccc1Cl	?	-6.1%	-10.2%	0.9%	?	.
COc1ccc2c(c1)CCc1sc(NC(=O)c3ccc(C)cc3)nc1-2	8.49µM*	-6.1%	3.2%	0.3%	?	-30.9%
Cc1oc(-c2ccccc2)nc1CNC(=O)Nc1ccccc1	-3.1%	.	.	.	.	.
O=C(Nc1ncc(Cc2ccccc2)s1)C1COc2ccccc2O1 (configuration not stated)	3.01µM*	12.3%	2.82µM*	1.58µM*	?	10µM*
S=c1nc(-c2ccccc2)oc2c1CCCC2	13.5µM*	16.2%	?	?	?	23.6%
Cn1/c(=N/N=C/c2ccc([N+](=O)[O-])cc2)sc2ccccc21	2.13µM*	?	5.7%	24.4%	?	17.4%
CCOc1ccc(-c2nnn(CCC(=O)O)n2)cc1OC	-1.8%	-2.0%	0.3%	-2.2%	-14.2%	15.7%
Cc1ccc(NC(=O)c2ccc(OCC3CCCO3)cc2)cc1 (configuration not stated)	6.01µM*	?	2.51µM*	2.24µM*	?	7.94µM*
O=C(COC(=O)c1ccc(Br)cc1)Nc1cccnc1Cl	-3.3%	4.4%	-3.6%	-1.4%	11.3%	.
CCOC(=O)C1=C(C)NC(SCC(=O)Nc2nc(C)cs2)=C(C#N)C1c1cccs1 (configuration not stated)	-5.5%	-2.1%	10.8%	3.8%	20.6µM*	-27.6%
Cc1ccc(CNC(=O)C(=O)NCC(c2cccs2)S(=O)(=O)c2ccc(C)cc2)cc1 (configuration not stated)	-6.9%	.	.	.	.	.
